# Data from the supplement of paper PMC6331611.
# ± gives the standard deviation of the averaged measurements. Whole data set: some 1,600 compounds, median “normalized intracellular growth (luminescence, IQM-normalized) in RAW264.7 macrophages” near 1, cut for the lowest 2% near 0.43. This is one part of a sample in which the lowest values are shown more often than they occur.
# Test system: Salmonella enterica serovar Typhimurium SL1344
# Assay: normalized intracellular growth (luminescence, IQM-normalized) in RAW264.7 macrophages (fraction of plate interquartile mean); higher = more bacterial growth (less inhibition)
# Conditions: 10 µM
Structure (SMILES),normalized intracellular growth (time point: T3 (3 h)),normalized intracellular growth (time point: Tfinal (~6 h))
CN1CC(=O)NC1=N,1.03 ± 0.02,1.1 ± 0.1
CCN(CC)CCOc1ccc2c(c1)C(=O)c1cc(OCCN(CC)CC)ccc1-2,1 ± 0.035,1 ± 0.021
CCCCC(CC)CN=C(N)N=C(N)NCCCCCCNC(N)=NC(N)=NCC(CC)CCCC (centres undefined),0.994 ± 0.063,1.1 ± 0.035
CC(=O)N(CC(O)CO)c1c(I)c(C(=O)NCCO)c(I)c(C(=O)NCC(O)CO)c1I (centres undefined),0.938 ± 0.063,1.17 ± 0.091
CC1CCc2c(N3CCC(O)CC3)c(F)cc3c(=O)c(C(=O)O)cn1c23 (centres undefined),0.894 ± 0.051,0.0538 ± 0.029
CCC/C=C\C=C/C(=O)N[C@@H](CC(N)=O)C(=O)NC(CC(N)=O)C(=O)N[C@@H](C(=O)N[C@H](CCCN)C(=O)N[C@@H](C(=O)N[C@@H](C(=O)N[C@@H](C(=O)N[C@H](C(=O)N[C@@H](Cc1ccccc1)C(=O)N[C@H](CCCN)C(=O)NC(C(=O)N[C@H](C(=O)NC(C(=O)NCC(=O)N[C@@H](CC(C)C)C(=O)N[C@H](C)C(=O)NC(C(=O)O)C1CCC(O)C(Cl)C1)C1CCC(O)CC1)[C@H](C)O)C1CCC(O)CC1)[C@H](C)O)C1CCC(O)CC1)C1CCC(O)CC1)[C@H](C)O)C1CCC(O)CC1 (some centres undefined) [RAMOPLANIN [A2 shown; 2mM]],0.984 ± 0.051,1.17 ± 0.15
O=C1c2c(O)cc(CO)cc2C(OC2OC(CO)C(O)C(O)C2O)c2cccc(OC3OC(CO)C(O)C(O)C3O)c21 (centres undefined) [CASANTHRANOL [cascaroside A shown]],0.997 ± 0.016,0.857 ± 0.041
COc1ccc(C(=O)c2ccccc2O)c(O)c1,1 ± 0.047,1.24 ± 0.031
CCN(CC)CCNC(=O)c1ccc(NC(C)=O)cc1,1.03 ± 0.065,1 ± 0.12
FC(F)(F)C(Cl)Br (centres undefined),1 ± 0.049,1.08 ± 0.18
NC(=O)C1(N2CCCCC2)CCN(CCCC(=O)c2ccc(F)cc2)CC1,0.984 ± 0.085,0.965 ± 0.16
C1CNCCN1,0.991 ± 0.091,0.655 ± 0.077
O=C([O-])[C@H]1/C(=C/CO)O[C@@H]2CC(=O)N21.[Li+],1.02 ± 0.099,0.812 ± 0.11
S=C=Nc1ccc(N=C=S)cc1,1.04 ± 0.035,1.01 ± 0.11
Cl.N=C(N)NCCC[C@H](N)C(=O)O,1.05 ± 0.065,1.02 ± 0.092
CCCCCN(C)CCC(O)(P(=O)(O)O)P(=O)(O)O,0.886 ± 0.014,0.0897 ± 0.012
CCn1cc(C(=O)O)c(=O)c2cc(F)c(N3CCNCC3)nc21,0.916 ± 0.07,0.245 ± 0.036
CC(=O)OCC(=O)[C@@]1(O)CC[C@H]2[C@@H]3CCC4=CC(=O)C=C[C@]4(C)[C@@]3(Cl)[C@@H](Cl)C[C@@]21C,0.961 ± 0.062,1.13 ± 0.022
COc1c(N2C[C@@H]3CCCN[C@@H]3C2)c(F)cc2c(=O)c(C(=O)O)cn(C3CC3)c12,1.41 ± 0.1,0.00827 ± 0.001
CC1COc2c(N3CCN(C)CC3)c(F)cc3c(=O)c(C(=O)O)cn1c23 (centres undefined),0.856 ± 0.034,0.134 ± 0.0023
C[C@@H]1C[C@H]2[C@@H]3CCC4=CC(=O)C=C[C@]4(C)[C@@]3(F)[C@@H](O)C[C@]2(C)[C@@]1(O)C(=O)CO,1 ± 0.062,0.99 ± 0.075
COc1ccc(CN(CCN(C)C)c2ncccn2)cc1,1.1 ± 0.06,1.1 ± 0.093
FC(F)(Cl)C(F)(F)Cl,1.02 ± 0.023,0.675 ± 0.21
NCC(=O)CCC(=O)O,1.09 ± 0.029,1.02 ± 0.042
CN(C)c1ccc(C(=C2C=CC(=[N+](C)C)C=C2)c2ccc(N(C)C)cc2)cc1,0.8927 ± 0.0022,0.931 ± 0.03
CO/N=C1\CN(c2nc3c(cc2F)c(=O)c(C(=O)O)cn3C2CC2)CC1CN (centres undefined),0.967 ± 0.014,1.15 ± 0.048

Structure (SMILES),normalized intracellular growth (time point: T3 (3 h)),normalized intracellular growth (time point: Tfinal (~6 h))
CN(C)c1ccc2nc3ccc(=[N+](C)C)cc-3sc2c1,1.29 ± 0.088,1.4 ± 0.2
Cc1ccc(S(=O)(=O)NCl)cc1,0.946 ± 0.021,0.902 ± 0.052
O=C1/C(=C/c2cccs2)CCC/C1=C\c1cccs1,0.973 ± 0.059,1.06 ± 0.036
Cc1cc(-c2ccc(/N=N/c3ccc4c(S(=O)(=O)O)cc(S(=O)(=O)O)c(N)c4c3O)c(C)c2)ccc1/N=N/c1ccc2c(S(=O)(=O)O)cc(S(=O)(=O)O)c(N)c2c1O,1.06 ± 0.038,1.36 ± 0.084
CSCC[C@H](NC(=O)[C@H](Cc1c[nH]c2ccccc12)NC(=O)CCNC(=O)OC(C)(C)C)C(=O)N[C@@H](CC(=O)O)C(=O)N[C@@H](Cc1ccccc1)C(N)=O,1 ± 0.04,0.827 ± 0.23
C[C@]12CCC(=O)C=C1CC[C@@H]1[C@@H]2[C@@H](O)C[C@@]2(C)[C@H]1CC[C@]2(O)C(=O)COP(=O)(O)O,0.9812 ± 0.0046,0.999 ± 0.047
C[C@@H]1CC2C3C[C@H](F)C4=CC(=O)C=C[C@]4(C)[C@@]3(F)[C@@H](O)C[C@]2(C)[C@@]1(O)C(=O)COC(=O)C(C)(C)C (some centres undefined),0.961 ± 0.055,0.888 ± 0.12
CCOC(=S)SSC(=S)OCC,0.994 ± 0.036,0.924 ± 0.067
C[C@H]1COc2c(N3CCN(C)CC3)c(F)cc3c(=O)c(C(=O)O)cn1c23,1.245 ± 0.0094,0.00765 ± 0.001
CC(=O)NCCCCCC(=O)O,0.997 ± 0.019,1.02 ± 0.17
CCn1cc(C(=O)O)c(=O)c2cnc(N3CCCC3)nc21,0.929 ± 0.0075,1.04 ± 0.053
NCC(O)CC(=O)O (centres undefined),0.966 ± 0.067,1.03 ± 0.12
CS(=O)(=O)c1ccc([C@@H](O)[C@@H](CF)NC(=O)C(Cl)Cl)cc1,1.27 ± 0.096,0.22 ± 0.17
N[C@H]1C(O)O[C@H](CO)[C@@H](O)[C@@H]1O (some centres undefined),0.967 ± 0.045,0.999 ± 0.058
NCCCC(O)(P(=O)(O)O)P(=O)(O)O,0.994 ± 0.083,1.12 ± 0.14
NC(=O)c1ccccc1O,1.04 ± 0.085,0.978 ± 0.036
CC1=CC(=O)NS(=O)(=O)O1,1.06 ± 0.077,1.04 ± 0.089
CCCCC1=NC2(CCCC2)C(=O)N1Cc1ccc(-c2ccccc2-c2nnn[nH]2)cc1,1.06 ± 0.014,1.14 ± 0.22
COc1cc([C@@H]2c3cc4c(cc3[C@@H](O[C@@H]3O[C@@H]5CO[C@@H](c6cccs6)O[C@H]5[C@H](O)[C@H]3O)[C@H]3COC(=O)[C@H]23)OCO4)cc(OC)c1O,1.1 ± 0.049,1.016 ± 0.0097
C[C@@H]1O[C@@H](OC[C@H]2O[C@@H](Oc3c(-c4ccc(OCCO)c(OCCO)c4)oc4cc(OCCO)cc(O)c4c3=O)[C@H](O)[C@@H](O)[C@@H]2O)[C@H](O)[C@H](O)[C@H]1O,0.951 ± 0.034,0.746 ± 0.24
CCCCc1nc(Cl)c(CO)n1Cc1ccc(-c2ccccc2-c2nnn[nH]2)cc1,0.909 ± 0.056,0.215 ± 0.0058
CCn1cc(C(=O)O)c(=O)c2cc(F)c(N3CCNC(C)C3)c(F)c21 (centres undefined),0.996 ± 0.098,0.0187 ± 0.0027
O=C(O)CN(CCN(CC(=O)O)CC(=O)O)CC(=O)O.[Na+].[Na+].[Na+],1.03 ± 0.021,1.54 ± 0.093
COc1cc(/C=C/C(N)=O)cc(OC)c1OC,1.04 ± 0.084,1.03 ± 0.12
Nc1ccn([C@@H]2O[C@H](CO)[C@@H](O)[C@@H]2O)c(=O)n1,0.9664 ± 0.0095,0.997 ± 0.037
O=S(=O)(O)CCSSCCS(=O)(=O)O,1.02 ± 0.061,0.986 ± 0.18

Structure (SMILES),normalized intracellular growth (time point: T3 (3 h)),normalized intracellular growth (time point: Tfinal (~6 h))
CCCc1nc(C(C)(C)O)c(C(=O)OCc2oc(=O)oc2C)n1Cc1ccc(-c2ccccc2-c2nnn[nH]2)cc1,1 ± 0.026,0.855 ± 0.39
CC(=O)OCC(=O)[C@@]1(O)[C@H](OC(C)=O)C[C@H]2[C@@H]3CCC4=CC(=O)C=C[C@]4(C)[C@@]3(F)[C@@H](O)C[C@@]21C,0.823 ± 0.07,1.2 ± 0.034
C[C@@H]1NC(=O)[C@@H](N)CNC(=O)[C@H](C2CCNC(=N)N2)NC(=O)/C(=C/NC(N)=O)NC(=O)[C@H](CNC(=O)CC(N)CCCN)NC1=O.N=C1NCC[C@H]([C@@H]2NC(=O)/C(=C/NC(N)=O)NC(=O)[C@H](CNC(=O)C[C@@H](N)CCCN)NC(=O)[C@H](CO)NC(=O)[C@@H](N)CNC2=O)N1,0.976 ± 0.016,0.966 ± 0.059
N=c1ccn2c(n1)O[C@H]1[C@H](O)[C@@H](CO)O[C@H]12,1 ± 0.029,1.16 ± 0.016
COc1ccc(Cc2cnc(N)nc2N)cc1OC,0.784 ± 0.028,0.17 ± 0.021
Cc1cc(O)cc(C)c1Cl,1.03 ± 0.075,1.11 ± 0.071
OCc1ccccc1O,1.07 ± 0.017,1.01 ± 0.022
O=C(N[C@H](CO)[C@H](O)c1ccc([N+](=O)[O-])cc1)C(Cl)Cl,0.927 ± 0.049,0.163 ± 0.022
O=C(O)c1cc(O)c2c(c1)[C@H]([C@H]1c3cc(C(=O)O)cc(O)c3C(=O)c3c(O[C@@H]4O[C@H](CO)[C@@H](O)[C@H](O)[C@H]4O)cccc31)c1cccc(O[C@@H]3O[C@H](CO)[C@@H](O)[C@H](O)[C@H]3O)c1C2=O,0.957 ± 0.08,0.961 ± 0.026
CC(=O)N[C@@H]([C@@H](O)[C@H](O)[C@H](O)CO)[C@@H](O)CC(=O)C(=O)O,1.02 ± 0.058,1.06 ± 0.24
COc1ccc(C(=O)c2ccccc2)c(O)c1,0.948 ± 0.07,0.417 ± 0.083
O=S(=O)(c1cccc2cnccc12)N1CCCNCC1,1.02 ± 0.035,1.13 ± 0.067
NC(=O)c1ccc([N+](=O)[O-])cc1Cl,1.06 ± 0.052,1.18 ± 0.017
O=C1OC2(c3ccc(O)cc3Oc3cc(O)ccc32)c2ccccc21,1.02 ± 0.069,0.891 ± 0.079
C=CCCCCCCCCC(=O)[O-].C=CCCCCCCCCC(=O)[O-].[Zn+2],1 ± 0.048,0.832 ± 0.1
O=C(O)c1cn(-c2ccc(F)cc2)c2cc(N3CCNCC3)c(F)cc2c1=O,1.1 ± 0.081,0.00781 ± 0.0016
O=C1C2CC3CC1CC(O)(C3)C2,1 ± 0.017,1.06 ± 0.065
CC(C)NC(=N)NC(=N)Nc1ccc(Cl)cc1,0.664 ± 0.018,0.164 ± 0.01
N[C@@H](CCC(=O)N[C@@H](CS)C(=O)NCC(=O)O)C(=O)O,1.1 ± 0.056,0.832 ± 0.11
NC[C@@H]1CC[C@@H](N)[C@@H](O[C@H]2[C@H](O)[C@@H](O[C@H]3O[C@H](CO)[C@@H](O)[C@H](N)[C@H]3O)[C@H](N)C[C@@H]2N)O1,1.04 ± 0.023,0.976 ± 0.13
CCCCC(CC)COc1ccc(-c2nc(-c3ccc(OC)cc3)nc(-c3ccc(OCC(CC)CCCC)cc3O)n2)c(O)c1 (centres undefined),1.02 ± 0.065,1.1 ± 0.17
CCCCCCOC(=O)NC(=N)c1ccc(NCc2nc3cc(C(=O)N(CCC(=O)OCC)c4ccccn4)ccc3n2C)cc1,1.02 ± 0.01,0.97 ± 0.034
CC(=O)Nc1ccc(S(=O)(=O)Nc2ccc([N+](=O)[O-])cc2)cc1,0.992 ± 0.038,1.03 ± 0.15
CS(=O)(=O)c1ccc([C@@H](O)[C@@H](CO)NC(=O)C(Cl)Cl)cc1,0.925 ± 0.07,0.767 ± 0.047
O=C(O)CCC(=O)OC[C@@H](NC(=O)C(Cl)Cl)[C@H](O)c1ccc([N+](=O)[O-])cc1,0.927 ± 0.048,0.178 ± 0.014
